{
  "source": "ChEMBL document CHEMBL3988442",
  "about": "“University of Dundee, Small-Polar-MMV Screening Library” (2021)",
  "tested_on": "Trypanosoma brucei",
  "test": "Trypanosoma brucei 72 hour study",
  "format": "functional, organism-based",
  "parameters": "scale not given: in the data most compounds retested in dose-response had high values",
  "note": "Screen size: about 66,000 compounds; about 960 (1.5%) showed an effect of 50% or more. Many of the other results were omitted from the sample, so strong results are more common in it than they were.",
  "data": [
    {"smiles": "Cn1cc(CN2CCC3(CC2)NC(=O)CC3c2ccncc2)cn1.O=C(O)C(F)(F)F.O=C(O)C(F)(F)F", "note": "(stereo not given)", "values": [
      {"measurement": "Percent Effect", "setting": "30 µM, 30.03 µM", "value": 47.38, "unit": "%"}
    ]},
    {"smiles": "COc1ccc(S(=O)(=O)N2CCOC(Cn3ccnc3)C2)cc1.Cc1ccc(S(=O)(=O)O)cc1", "note": "(stereo not given)", "values": [
      {"measurement": "Percent Effect", "setting": "30.3 µM, […]", "value": -20.84, "unit": "%"}
    ]},
    {"smiles": "CN(CCNC(=O)c1cnc(-c2ccccc2)nc1)S(C)(=O)=O", "values": [
      {"measurement": "Percent Effect", "setting": "30 µM, 30.03 µM", "value": 23.88, "unit": "%"}
    ]},
    {"smiles": "CCc1ncc(C(=O)NCCN(C)S(C)(=O)=O)cn1", "values": [
      {"measurement": "Percent Effect", "setting": "30 µM, 30.03 µM", "value": 1.892, "unit": "%"}
    ]},
    {"smiles": "CN(CCNC(=O)c1cnc(-c2ccncc2)nc1)S(C)(=O)=O", "values": [
      {"measurement": "Percent Effect", "setting": "30 µM, 30.03 µM", "value": 61.08, "unit": "%"}
    ]},
    {"smiles": "CN(C)C(=O)NCc1cc(=O)n2c(n1)CN(Cc1ccoc1)CCC2.O=C(O)C(F)(F)F", "values": [
      {"measurement": "Percent Effect", "setting": "30 µM, 30.03 µM", "value": -46.36, "unit": "%"}
    ]},
    {"smiles": "Cc1nc(CN(C)C2CCN(CCn3cc(C#N)cn3)C2)no1", "note": "(stereo not given)", "values": [
      {"measurement": "Percent Effect", "setting": "30.3 µM, […]", "value": -2.287, "unit": "%"}
    ]},
    {"smiles": "Cc1cccc(OCCC(=O)N(C)CC(C)C#N)c1C", "note": "(stereo not given)", "values": [
      {"measurement": "Percent Effect", "setting": "30 µM, 30.03 µM", "value": 9.501, "unit": "%"}
    ]},
    {"smiles": "Cc1cccc(OCCC(=O)N(C)CCNS(C)(=O)=O)c1C", "values": [
      {"measurement": "Percent Effect", "setting": "30 µM, 30.03 µM", "value": 57.14, "unit": "%"}
    ]},
    {"smiles": "Cc1cccc(OCCC(=O)N(C)CCC#N)c1C", "values": [
      {"measurement": "Percent Effect", "setting": "30 µM, 30.03 µM", "value": 43.96, "unit": "%"}
    ]},
    {"smiles": "Cc1ccc(-n2cccn2)cc1S(=O)(=O)N1C[C@@H]2CC[C@H](C1)N(C)C2", "values": [
      {"measurement": "Percent Effect", "setting": "30 µM, 30.03 µM", "value": 75.01, "unit": "%"}
    ]},
    {"smiles": "COc1ccc(-n2cccn2)cc1S(=O)(=O)N1C[C@H](C2CC2)[C@@H](N)C1", "values": [
      {"measurement": "Percent Effect", "setting": "30 µM, 30.03 µM", "value": 27.88, "unit": "%"}
    ]},
    {"smiles": "Cc1ccc(-n2cccn2)cc1S(=O)(=O)N1C[C@H](C2CC2)[C@@H](N)C1", "values": [
      {"measurement": "Percent Effect", "setting": "30 µM, 30.03 µM", "value": 17.94, "unit": "%"}
    ]},
    {"smiles": "COc1ccc(N2Cc3nc(=O)n(C(C)C)n3C2=O)cc1", "values": [
      {"measurement": "Percent Effect", "setting": "30 µM, 30.03 µM", "value": -34, "unit": "%"}
    ]},
    {"smiles": "CCN1CC2(CC1=O)CN(Cc1ccncc1)CCN(C(=O)C(C)C)C2.O=C(O)C(F)(F)F.O=C(O)C(F)(F)F", "note": "(stereo not given)", "values": [
      {"measurement": "Percent Effect", "setting": "30 µM, 30.03 µM", "value": -22.83, "unit": "%"}
    ]},
    {"smiles": "O=C(NCCc1nnc2n1CCC2)N1CCC2(CCCCC2)C1", "values": [
      {"measurement": "Percent Effect", "setting": "30.3 µM, […]", "value": -13.71, "unit": "%"}
    ]},
    {"smiles": "O=C(NCc1nnc2n1CCC2)N1CCC2(CCCCC2)CC1", "values": [
      {"measurement": "Percent Effect", "setting": "30.3 µM, […]", "value": -3.097, "unit": "%"}
    ]},
    {"smiles": "O=C(NCCc1nnc2n1CCCCC2)N1CCC2(CCCC2)CC1", "values": [
      {"measurement": "Percent Effect", "setting": "30.3 µM, […]", "value": 99.8, "unit": "%"}
    ]},
    {"smiles": "O=C(C1CCOCC1)N1CCc2ncc(CN3CCCC3)n2CC1.O=C(O)C(F)(F)F", "values": [
      {"measurement": "Percent Effect", "setting": "30.3 µM, […]", "value": -192.2, "unit": "%"}
    ]},
    {"smiles": "COc1cccc(-c2nc(C)c(C(=O)N[C@@H](CC(C)C)C(=O)O)s2)c1", "values": [
      {"measurement": "Percent Effect", "setting": "30 µM, 30.03 µM", "value": -38.77, "unit": "%"}
    ]},
    {"smiles": "CNC(=O)C(CC(C)C)NC(=O)c1cccc(-c2n[nH]c(C)n2)c1", "note": "(stereo not given)", "values": [
      {"measurement": "Percent Effect", "setting": "30.3 µM, […]", "value": -198.3, "unit": "%"}
    ]},
    {"smiles": "CNC(=O)C(CC(C)C)NC(=O)c1cccc(-c2nc(C)cs2)c1", "note": "(stereo not given)", "values": [
      {"measurement": "Percent Effect", "setting": "30.3 µM, […]", "value": 71.45, "unit": "%"}
    ]},
    {"smiles": "NC(=O)NCC(=O)N1C[C@H]2CC[C@@H]1CN(Cc1cscn1)C2", "values": [
      {"measurement": "Percent Effect", "setting": "30 µM, 30.03 µM", "value": -50.24, "unit": "%"}
    ]},
    {"smiles": "CN(C)[C@@H]1CCN(CC2CC2)[C@H]1Cc1cnn(C)c1.O=C(O)C(F)(F)F.O=C(O)C(F)(F)F", "values": [
      {"measurement": "Percent Effect", "setting": "30.3 µM, […]", "value": -399.8, "unit": "%"}
    ]},
    {"smiles": "COc1ccc2[nH]cc(-c3ccnc(N4CCC(C)CC4)n3)c2c1", "values": [
      {"measurement": "Percent Effect", "setting": "30.3 µM, […]", "value": 23.49, "unit": "%"}
    ]},
    {"smiles": "O=c1[nH]c(-c2ccncc2)ncc1-c1ccnc(NC2CCCCC2)n1", "values": [
      {"measurement": "Percent Effect", "setting": "30.3 µM, […]", "value": -18.66, "unit": "%"}
    ]},
    {"smiles": "COc1ccc2[nH]cc(-c3ccnc(NC4CCCC4)n3)c2c1", "values": [
      {"measurement": "Percent Effect", "setting": "30.3 µM, […]", "value": 82.65, "unit": "%"}
    ]},
    {"smiles": "COCCN1CCC2(CCC(=O)N2Cc2csc(C)n2)CC1.O=C(O)C(F)(F)F.O=C(O)C(F)(F)F", "values": [
      {"measurement": "Percent Effect", "setting": "30.3 µM, […]", "value": -13.8, "unit": "%"}
    ]},
    {"smiles": "CC(=O)N1[C@@H](C(=O)NCC2CC2)C[C@@H]2CN(Cc3nccs3)C[C@@H]21.O=C(O)C(F)(F)F", "values": [
      {"measurement": "Percent Effect", "setting": "30.3 µM, […]", "value": -16.07, "unit": "%"}
    ]},
    {"smiles": "Cc1ccc(C(=O)N(CCC#N)Cc2ccccn2)cc1C", "values": [
      {"measurement": "Percent Effect", "setting": "30 µM, 30.03 µM", "value": 52.21, "unit": "%"}
    ]},
    {"smiles": "COc1cc(C(=O)N(CCC#N)Cc2ccccn2)ccc1C", "values": [
      {"measurement": "Percent Effect", "setting": "30 µM, 30.03 µM", "value": 33.36, "unit": "%"}
    ]},
    {"smiles": "COc1cc(C(=O)N(CCC#N)Cc2ccccn2)cc(OC)c1C", "values": [
      {"measurement": "Percent Effect", "setting": "30 µM, 30.03 µM", "value": 4.832, "unit": "%"}
    ]},
    {"smiles": "Cc1cnn(C2CCCN(C(=O)c3ccc(-n4cccn4)nc3)C2)c1", "note": "(stereo not given)", "values": [
      {"measurement": "Percent Effect", "setting": "30.3 µM, […]", "value": -2.436, "unit": "%"},
      {"measurement": "Percent Effect", "setting": "10 mM, 10 mM as filed; unlikely as a test dose", "value": -29.12, "unit": "%"}
    ]},
    {"smiles": "O=C(O)C(F)(F)F.O=C1CCCN1Cc1nnn2c1CN(c1cccnc1)CCC2", "values": [
      {"measurement": "Percent Effect", "setting": "30.3 µM, […]", "value": -14.81, "unit": "%"}
    ]},
    {"smiles": "Cc1ccc(CN2Cc3c(C(=O)N4CCCC4)nn(C)c3C2)s1.O=C(O)C(F)(F)F", "values": [
      {"measurement": "Percent Effect", "setting": "30 µM, 30.03 µM", "value": -54.81, "unit": "%"}
    ]},
    {"smiles": "CN(C)Cc1nnn2c1CN(Cc1cccnc1)CCC2.O=C(O)C(F)(F)F.O=C(O)C(F)(F)F.O=C(O)C(F)(F)F", "values": [
      {"measurement": "Percent Effect", "setting": "30 µM, 30.03 µM", "value": -10.93, "unit": "%"}
    ]},
    {"smiles": "Cc1cc(C)n(-c2ccccc2NC(=O)NCCCN(C)S(C)(=O)=O)n1", "values": [
      {"measurement": "Percent Effect", "setting": "30 µM, 30.03 µM", "value": -25.36, "unit": "%"}
    ]},
    {"smiles": "Cc1nn(-c2ncnc3[nH]cnc23)c2c1C(C(C)(C)C)CC(=O)N2", "note": "(stereo not given)", "values": [
      {"measurement": "Percent Effect", "setting": "30 µM, 30.03 µM", "value": 101.7, "unit": "%"}
    ]},
    {"smiles": "CC(C)CC1SCC(=O)Nc2c1cnn2C(C)C", "note": "(stereo not given)", "values": [
      {"measurement": "Percent Effect", "setting": "30 µM, 30.03 µM", "value": 38.7, "unit": "%"}
    ]},
    {"smiles": "Cc1nn(-c2ccccc2)c2c1C(c1ccc(C(=O)O)cc1)CC(=O)N2", "note": "(stereo not given)", "values": [
      {"measurement": "Percent Effect", "setting": "30 µM, 30.03 µM", "value": 16.38, "unit": "%"}
    ]},
    {"smiles": "Cc1nn(-c2ncnc3[nH]cnc23)c2c1C(C(C)C)CC(=O)N2", "note": "(stereo not given)", "values": [
      {"measurement": "Percent Effect", "setting": "30 µM, 30.03 µM", "value": 16.15, "unit": "%"}
    ]},
    {"smiles": "Cc1ccc(-n2nc(C)c3c2NC(=O)CC3c2cnc(N)s2)cc1", "note": "(stereo not given)", "values": [
      {"measurement": "Percent Effect", "setting": "30.3 µM, […]", "value": 2.745, "unit": "%"}
    ]},
    {"smiles": "Cc1nn(-c2ncnc3[nH]cnc23)c2c1C(CC(C)C)CC(=O)N2", "note": "(stereo not given)", "values": [
      {"measurement": "Percent Effect", "setting": "30 µM, 30.03 µM", "value": 53.52, "unit": "%"}
    ]},
    {"smiles": "CC[C@@H](CO)Nc1cc(-c2cn[nH]c2)ncn1", "values": [
      {"measurement": "Percent Effect", "setting": "30.3 µM, […]", "value": -17.33, "unit": "%"}
    ]}
  ]
}
